The source of these data is PubChem BioAssay AID1578 (Sanford-Burnham Center for Chemical Genomics, 2009).

Out of some 290,000 compounds screened, about 3,000 (1%) were called active. The sample as a whole holds a higher share of actives than the screen did. A number with no mark means an inactive call. Cut-off read from the data, not from the text of the source: active = inhibition mostly above about 36% (no sharp cut-off); inactive = mostly below about 34%.

This test can be described thus: NOD1 signaling inhibitors, primary screen, cell-based, luminescence, uHTS (AID 1578).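 Note: HEK-293T reporter cells stimulated with the NOD1 agonist gamma-tri-DAP.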 Particulars: NOD1-driven NF-kB luciferase reporter cells, at 4 µM, hits give high values. (A reporter such as luciferase makes a cellular process visible.)
One may read the inhibition as the change of the read-out against control, counted positive when it falls. Consider `COc1cc(-c2noc(C)c2-c2ccc3[nH]ccc3c2)cc(OC)c1OC`, for which the inhibition is 33.3%.

On to `O=[N+]([O-])c1cccc(NC(=S)Nc2nc(-c3ccccc3Cl)cs2)c1`, for which the inhibition was 88.1% (active). Turning to `COc1cc(C)c(C)cc1S(=O)(=O)n1c(C)nc2ccccc21`, the inhibition was -11.1%. As to `COc1cccc(/C=C2\SC(=S)N(CCCC(=O)Nc3cc(C)on3)C2=O)c1`, the inhibition is -22.5%. As to `CCN(CC)S(=O)(=O)c1ccc(N2CCCC2)c(NS(=O)(=O)c2ccccc2)c1`, the inhibition was 4.1%. The value for `COc1ccc(OCCOc2ccccc2[N+](=O)[O-])cc1` was -19.1%; that for `CCN1CCN(CCCNC(=O)C2c3ccccc3C(=O)N(C)C2c2ccc(OC)cc2)CC1` (stereo not given) was -21.6%; that for `Cc1cccc(N=Nc2ccc(O)c3ncccc23)c1` was 108% (active). For the molecule `Cc1ccc(C(C)NC(=S)NCc2ccc(F)cc2)c(C)c1` (stereo not given), the inhibition is 29.2%. The value for `COc1ccc(/C=N/Nc2snc(SC)c2C#N)cc1OC` was -0.1%; that for `O=C(C#Cc1ccccc1)c1cccc([N+](=O)[O-])c1` was 79.8% (active).

On to `Fc1ccc(-c2ccc(/C=N\n3cnnc3)o2)cc1Cl`, for which the inhibition was 1.3%. Take `O=C(NCc1cccnc1)c1ccc(-c2ccccc2[N+](=O)[O-])o1`: the inhibition is -24.4%. The value for `COc1ccc(CN2CCN(Cc3c[nH]c4ccccc34)CC2CCO)cc1C` (stereo not given) was -1.8%; that for `CNc1ccn(C2CCCO2)c(=O)n1` (stereo not given) was 1.2%.

For the molecule `COc1ccccc1C(=O)NCCC(=O)NCCOc1ccccc1`, the inhibition was 7.7%. As for `COc1ccc(/C=N/NC(=O)c2ccc(Br)cc2)c(OC)c1`, the inhibition is -40.4%. As for `O=C(Nc1nc(-c2ccccc2)c(-c2ccccc2)o1)c1ccc(F)cc1`, the figure is 97.4% (active). As for `CCN(CC)NC(=O)Nc1ccccc1`, the figure is 1.7%; as for `COc1ccc(CNC(=O)c2csc(Cc3ccc(Cl)cc3)n2)cc1`, 25.6%. As for `CCCc1cc(=O)[nH]c(SCC(=O)NCCC2=CCCCC2)n1`, the figure is -16.8%. For `Oc1ccc(/C=N/Nc2ccnc3cc(Cl)ccc23)c(O)c1O`, the inhibition was -3.8%. Consider `CCN1CCN(c2nc3ccccc3nc2C(C#N)C(=O)OC2CCCCC2)CC1` (stereo not given), for which the inhibition was 81.8% (active). On to `COc1ccc(-c2csc3nc(-c4cccnc4)nc(Cl)c23)cc1OC`, for which the inhibition was 73.4% (active). Consider `Cc1nnc(NC(=O)c2cccc(S(=O)(=O)N3CCc4ccccc43)c2)s1`, for which the inhibition was 11.7%.

In the case of `COC(=O)C1(CC2CC(c3cccc(Br)c3)=NO2)CCN(C(=O)OC(C)(C)C)CC1` (stereo not given), the inhibition was 43.4% (active). As for `COc1ccc(Oc2nccc(OC)c2C#N)cc1`, the figure is -18.4%; as for `O=C(N/N=C/c1cccc(OC(=O)c2cccc(Br)c2)c1)c1ccncc1`, -35%.

As to `OC(CNCCc1ccc(Cl)cc1)COc1cc(Cl)ccc1Cl` (stereo not given), the inhibition is -10.1%. As to `Cc1cc(C)n(CC(=O)NCc2cc(-c3nn(C)c(=O)c4ccccc34)ccc2C)n1`, the inhibition was -14%. With `Cc1ccc(-c2ccc(/C=C(\C#N)C(N)=S)n2C)cc1`, the inhibition was -19.8%. The value for `O=C(Cc1ccccc1)NC(=S)Nc1ccc2oc(-c3ccccc3F)nc2c1` was -99.4%.

Consider `C=CCN(c1ccccc1)S(=O)(=O)c1ccc(Cl)c(C(=O)OCC(=O)N(C)C2CCS(=O)(=O)C2)c1` (stereo not given), for which the inhibition was -31.4%. As for `O=C(NCc1ccccc1)c1c(Cl)nc(Cl)c(Cl)c1Cl`, the inhibition was 54.5% (active). Take `CCCNC(=O)c1ccc(N2CCC3(CC2)CC(c2ccccc2)=NO3)c(NC(=O)c2cccc(C)c2)c1`: the inhibition is 43.2%. As to `CCC(C)(C)NC(=O)C(c1ccc(OC)cc1)N(C(=O)CCC(=O)Nc1cc(C)on1)c1ccc(F)cc1` (stereo not given), the inhibition was -11.7%.

With `O=C(NC(=S)N1CCN(Cc2ccc3c(c2)OCO3)CC1)c1ccc(Cl)cc1`, the inhibition was -3.6%. In the case of `COc1ccc(C(=O)N/N=C/c2ccc(OC)c(COc3ccc(F)cc3F)c2)cc1`, the inhibition is 38.8%. Consider `CCCCc1c(C)c(C#N)c2nc3ccccc3n2c1NCCN(C)C`, for which the inhibition is -4.5%. In the case of `CS(=O)(=O)N(CC(=O)NCCSCc1c(F)cccc1Cl)c1cccc([N+](=O)[O-])c1`, the inhibition is -2.1%.

Regarding `COC(=O)c1ccc(CSc2cc(C)c3cccc(C)c3n2)o1`, the inhibition was -10.2%. Take `CC(=O)Nc1ccc(NC(C)=C(C#N)C#N)cc1`: the inhibition is -12.5%. The value for `CC(Nc1nc(-c2ccccc2F)nc2ccccc12)c1ccccc1` (stereo not given) was -6.1%. With `CCOc1ccc(C(=O)CCN2CCCCCC2)cc1`, the inhibition was 70.2% (active). With `O=C(N/N=C(\CC(=O)c1cccs1)C(F)(F)F)c1ccncc1`, the inhibition is -3.7%. On to `COc1ccc(CNC(=O)CN(C(=O)CCC(=O)Nc2ccccn2)c2ccc3c(c2)OCO3)cc1`, for which the inhibition was -19.9%. For `O=C(NCC(=O)N(c1cccc(F)c1)C(C(=O)NC1CCCC1)c1ccco1)c1ccco1` (stereo not given), the inhibition was -35.9%. The value for `O=C(Nc1cccnc1)Nc1cc(Cl)cc(Cl)c1` was 76.8% (active); that for `CCN(CC)S(=O)(=O)c1ccc(N2CCOCC2)c(NC(=O)c2ccc3ccccc3c2)c1` was -17%; that for `COc1ccc(OCC(=O)NNc2c3ccccc3nc3ccccc23)cc1` was 76.7% (active). With `N#C/C(=C\c1cc([N+](=O)[O-])ccc1Cl)C(N)=O`, the inhibition was -44.7%.

`COc1ccc(NC(=O)[C@@H]2[C@@H]3C(=O)N(C4CCCCC4)C(=O)[C@@H]3C3c4ccccc4C=CN32)cc1` (stereo not given in full): the inhibition was -4.8%.

On to `CCCN1C(=O)/C(=C/c2ccc3c(c2)OCO3)NC1=S`, for which the inhibition was -29.7%. In the case of `O=C(Nc1cc(Sc2ccccn2)cc([N+](=O)[O-])c1)c1ccc([N+](=O)[O-])cc1`, the inhibition is 45.6%. The value for `CC(CCc1ccccc1)NC(=S)NC(=O)c1ccco1` (stereo not given) was -37%; that for `O=S(=O)(c1ccccc1)N1CCCc2ccccc21` was 8.6%; that for `O=C(CCCCCn1c(=S)[nH]c2ccc(N3CCOCC3)cc2c1=O)NCc1ccccc1` was 2.3%.

As for `CCOc1ccc(C(=O)Nc2nnc(S(=O)(=O)N3CCCCC3)s2)cc1`, the inhibition is 2.6%.

Take `CN(C(=O)COc1ccccc1C(=O)NCCc1ccccc1)c1ccccc1`: the inhibition was -33.9%. For `CC(CCN1CCOCC1)c1ccccc1` (stereo not given), the inhibition was -28%. `COc1cccc2sc(Nc3nnc(-c4ccc(F)cc4)o3)nc12`: the inhibition is -29.8%. Regarding `O=C(Cc1c(Cl)cccc1Cl)Nc1ccncc1Cl`, the inhibition was 5.2%. For the molecule `O=C(Nc1ccccc1)Nc1cccc(C(F)(F)F)c1`, the inhibition was -33.9%. In the case of `CC[C@@H]1CC=C[C@H]2[C@H]1C(=O)N(Cc1ccccc1)[C@H]2c1ccc(C(F)(F)F)cc1`, the inhibition was -2.1%. As to `C=CCn1c(SCc2cc(=O)n3cc(C)ccc3n2)nnc1-c1ccc(F)cc1`, the inhibition was -11.1%. For `CCCCCCNc1c([N+](=O)[O-])c(=O)sc2ccccc12`, the inhibition is 71% (active).

As for `COc1cccc(-c2nc(C(=O)NCC3CCCO3)cc3c2[nH]c2ccccc23)c1` (stereo not given), the inhibition is 51.4%. Turning to `O=C(NC1CCSc2ccccc21)c1cccc(Cl)c1` (stereo not given), the inhibition is -18.6%.

For `Cc1cnc(C)c(N2CCN(Cc3nc(-c4cccc(F)c4F)oc3C)CC2)n1`, the inhibition was -26.1%. With `O=c1o[nH]c(-c2ccccc2)c1N=Nc1c(F)cccc1Cl`, the inhibition was 37% (active). As for `Cn1c(=O)c2c(nc(SCc3ccccc3F)n2C)n(C)c1=O`, the inhibition was 24%. Consider `CCOC(=O)C1CCCN(Cc2cn[nH]c2-c2ccc(F)cc2F)C1` (stereo not given), for which the inhibition is -31.8%.

On to `O=C(c1ccc(S(=O)(=O)Nc2ccccc2)cc1)N1CCCCCCC1`, for which the inhibition is -14.1%. `Cc1ccc(-c2ccc(S(=O)(=O)NCC3CCCO3)cc2)cc1` (stereo not given): the inhibition is 47.8%. As for `CCOC(=O)CSc1nc2c(sc(=S)n2Cc2ccco2)c(=O)n1-c1ccccc1`, the figure is 16.8%; as for `COCCNC(=S)N1CCOCC1`, -13.4%. As for `Cc1cccc(N2CCN(Cc3nc(-c4ccc(F)cc4F)oc3C)CC2)n1`, the inhibition is -6.3%. As to `CCN(C(=O)Cn1c(=O)oc2ccccc21)C1CCS(=O)(=O)C1` (stereo not given), the inhibition is -9.7%. Regarding `COc1ccc(C(=O)C(CCCCC(CN(C)C)C(=O)c2ccc(OC)cc2)CN(C)C)cc1` (stereo not given), the inhibition is -6%.

For `CCOP(=O)(OCC)/C(=N/OC(=O)c1ccccc1C)C(N)=O`, the inhibition was -58.9%. On to `CN(C)C(=O)c1cc(C(=O)c2ccc(C(F)(F)F)cc2F)c[nH]1`, for which the inhibition is 21.8%. Take `O=C(CS(=O)(=O)c1ccccc1)Nc1ncc([N+](=O)[O-])s1`: the inhibition is -39%. With `Cc1sc(NC(=O)c2ccccc2)c(C#N)c1-c1ccccc1`, the inhibition was -17.1%. Regarding `COc1ccc(C(=O)c2no[n+]([O-])c2C(=O)c2ccc(OC)cc2)cc1`, the inhibition was 6.8%. The value for `Nc1nc(Cl)nc(N(c2ccccc2)c2ccccc2)n1` was -8.3%. For `COc1cccc2c1C(=O)c1c(O)c3c(c(O)c1C2=O)C[C@@](O)(C(=O)CO)C[C@@H]3O[C@H]1C[C@H](N)[C@H](O)[C@H](C)O1`, the inhibition is 78.6% (active). The value for `CCCCC(=O)N/N=C/c1ccc(Sc2cccc3cccnc23)o1` was -12.8%. For `Cc1ccccc1CN1CCC(Oc2ccc(C(=O)NCc3ccccn3)cc2)CC1`, the inhibition is 17%.

`Cc1cc(C)c2nc3nc(C)c(C)cc3c(N)c2c1`: the inhibition was -27.3%. As to `Cc1ccc(CNC(=O)Cn2cncn2)cc1`, the inhibition is 8.6%. Regarding `CCOP(=O)(OCC)C1NC(=O)N(c2ccccc2)C1=O` (stereo not given), the inhibition is -1.7%. As for `Cc1nnnn1/C(=C\c1ccccc1)C(=O)OCC(=O)NC(C)(C)C`, the inhibition was 91.3% (active).

With `O=C1C=C(NC2=CC3OC(c4ccccc4)OCC3OC2=O)CCC1` (stereo not given), the inhibition was -24.3%. As for `O=C(CCl)Nc1cccc(CP(=O)(c2ccccc2)c2ccccc2)c1`, the inhibition is 106% (active).

Consider `CC1CCCC(C)N1C(=O)Cn1nnc(-c2ccc([N+](=O)[O-])cc2)n1` (stereo not given), for which the inhibition is -36.1%. Consider `CO/N=C/c1ccc(Sc2ccc(C)cc2)c([N+](=O)[O-])c1`, for which the inhibition was 7.3%. As to `O=C(/C=C/c1ccccc1)NCc1cccnc1`, the inhibition is -46%. As for `O=C(CSc1ncnc2scc(-c3ccccc3)c12)Nc1ccc(C(=O)O)cc1`, the inhibition was 24.9%. Consider `O=C(O)c1cccc(NC(=S)N/N=C/c2ccccc2OCc2cccc(Br)c2)c1`, for which the inhibition is -13.5%. `CCOc1ccc(NC(=O)Nc2cc(OCC(F)(F)F)cc(OCC(F)(F)F)c2)cc1`: the inhibition was -32.9%.
